From PubChem
Hits are enriched below; roughly 2.5% of the tested compounds scored in any of these assays.
Cruzain inh noDet: cruzain (T. cruzi) inhibition without detergent. purified cruzain, Z-FR-AMC fluorescence, no detergent. actives 2.3% (n = 200,000). AID 1476. Potency, µM, inactives show max response, negative = inhibition, actives largely listed as inhibitors;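 further: plate controls were enzyme without inhibitor for no effect and buffer without enzyme for full effect; nearly all actives have a fitted effect of over 40% in size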
Target sequence (P25779 123-467 limits assumed): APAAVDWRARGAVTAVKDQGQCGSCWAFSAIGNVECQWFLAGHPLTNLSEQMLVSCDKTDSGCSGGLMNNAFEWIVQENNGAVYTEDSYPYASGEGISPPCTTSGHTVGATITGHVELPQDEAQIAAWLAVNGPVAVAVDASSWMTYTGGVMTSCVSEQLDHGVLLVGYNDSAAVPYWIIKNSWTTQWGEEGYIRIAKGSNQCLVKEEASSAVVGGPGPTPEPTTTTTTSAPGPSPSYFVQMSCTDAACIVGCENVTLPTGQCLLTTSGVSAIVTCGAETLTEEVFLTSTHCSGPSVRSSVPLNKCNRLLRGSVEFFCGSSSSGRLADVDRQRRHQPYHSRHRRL
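Detergent-free condition (0.00005% Triton X-100) in acetate buffer pH 5.5 with DTT. 1.5 nM enzyme and compound were pre-mixed 15 min, then 2 uM Z-FR-AMC substrate added; reaction progress from fluorescence change between first and third reads (60 s).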
Cruzain inh Det: inhibitors of Trypanosoma cruzi cruzain with detergent | P25779 | purified cruzain, Z-FR-AMC fluorescence, 0.01% Triton | Potency, µM, without a hit: max response, negative = inhibition, usual class: inhibitors | actives 0.43% (n = 200,000) | AID 1478;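 further: plate controls were neutral wells for no effect and buffer without enzyme for full effect; nearly all actives have a fitted effect of over 40% in size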
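Steps: dispense cruzain (1.5 nM final) in acetate buffer pH 5.5 with DTT and 0.01% Triton X-100; pin-transfer compounds; incubate 15 min RT; add Z-FR-AMC (2 uM final); read fluorescence every 30 s, using the 60 s intensity change.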
Starred values were filed as active, the others as inactive; ? = inconclusive. The call rests on the fitted dose curve; in most records, active means well fitted curve in the direction sought with a large enough effect; inconclusive means small, poorly fitted or top-dose-only effect, or another doubt; inactive means no such curve, though single readings can be large; an effect the other way counts as inactive or inconclusive. Potency means the concentration at half of the fitted maximal effect.

SMILES	Cruzain inh noDet	Cruzain inh Det
Clc1ccccc1-c1nnc2sc(-c3ccc(Br)o3)nn12	-12.6%	-4.9%
Cc1ccccc1NC(=O)c1ccc2c(c1)c(C)c(C)n2Cc1ccccc1	-20.4%	0.2%
CCOC(=O)c1c(C)[nH]c(C(=O)COC(=O)CN2C(=O)C3CCCCC3C2=O)c1C (centres undefined)	23.7%	-9.4%
CCN(CC)C(=O)CSc1nc2cc3c(cc2c(=O)n1Cc1ccc(C(=O)NCCc2ccc(OC)c(OC)c2)cc1)OCO3	?	1.5%
Cc1cc(C)cc(-n2c(SCC(=O)Nc3nnc(C)s3)nc3c([nH]c4ccccc43)c2=O)c1	2.6%	-1.0%
COc1cc(NS(=O)(=O)c2ccc(NC(=S)NC(=O)c3sc4ccccc4c3Cl)cc2)nc(OC)n1	-7.0%	-5.5%
CCCCCCCCCCCCCCCC(O)C(N)CO (centres undefined)	?	17.8µM*
O=C(OCC(=O)c1ccc(Cl)cc1Cl)c1ccc2c(c1)C(=O)N(c1cccc3ncccc13)C2=O	20µM*	6.4%
COc1ccc(C2c3c(-c4ccccc4)n[nH]c3C(=O)N2c2ccc(C(=O)O)cc2)c(OC)c1 (centres undefined)	10.3%	-9.2%
O=C(Nc1ccc(F)cc1F)c1cc2ccc3cccnc3c2[nH]1	25.1µM*	-2.0%
COc1ccc2oc(=O)c(-c3nnc(-c4ccc(C)cc4)o3)cc2c1	-6.8%	11.2%
COc1ccc(CNC(=O)CCc2c(C)nc3c(c2C)c(=O)n(C)c(=O)n3C)cc1	0.2%	1.7%
COc1cc2c(cc1NC(=O)Nc1cccc(C)c1)oc1ccccc12	?	17.5%
CCOC(=O)c1ccc(N2Cc3ccccc3C2=N)cc1	-20.5%	0.6%
CC(=O)Nc1ccc(S(=O)(=O)NCCc2csc3nc(-c4cccc(C)c4)nn23)cc1	19.3%	-1.7%
COc1cc(O)c2c(O)c3c(c4c2c1[C@@]1(C4)C(C)=CCCC1(C)C)[C@H](O)[C@@]1(O)CC(=O)C(C(N)=O)=C(O)[C@]1(O)C3=O	17.1%	6.0%
C=C(C)CSc1nnc([C@@H](N)Cc2c[nH]c3ccccc23)o1	2.3%	-5.4%
CSc1cc2c(cc1C(F)(F)F)N(C(=O)Nc1cccnc1)CC2	7.94µM*	0.7%
CCCCC(=O)Nc1ccc(C(=O)Nc2ccc(OC)cc2[N+](=O)[O-])cc1	15.8µM*	1.9%
Cc1ccc(NC(=S)NC(NC(=O)C(C)(C)C)C(Cl)(Cl)Cl)c(C)c1 (centres undefined)	10.0%	4.2%
CCOc1ccc(N2Cc3ccccc3C2)cc1	15.8µM*	3.7%
CCc1ccc(C(=O)COC(=O)C(Cc2c[nH]c3ccccc23)NC(=O)c2ccc(Br)cc2)cc1 (centres undefined)	?	1.2%
CC1(c2ccccc2)CC(C)(C)N2C(=O)C3(C(C#N)=C(N)Oc4cc(O)ccc43)c3cccc1c32 (centres undefined)	12.3%	-5.7%
Cc1cc(C)nc(SCc2nnc(SCC(=O)Nc3nc(-c4ccccc4)cs3)n2-c2ccccc2)n1	?	5.1%
Cc1ccc2c(c1)-c1c(ssc1=S)C(C)(C)N2C(=O)c1ccco1	15.8µM*	-16.2%
SMILES	Cruzain inh noDet	Cruzain inh Det
COc1ccc(-c2[nH]n(-c3ccc([N+](=O)[O-])cc3)c(=O)c2C=NCc2ccncc2)cc1	?	-3.6%
Cc1ccc(NC(=O)CSc2nnc([C@@H](N)Cc3c[nH]c4ccccc34)o2)c(C)c1	15.8µM*	17.8µM*
Cc1cc(C)cc(-n2c(SCC(=O)Nc3ccc4c(c3)OCO4)nc3c([nH]c4ccccc43)c2=O)c1	6.31µM*	-1.8%
O=C(N/N=C\c1ccc(-c2ccccc2[N+](=O)[O-])o1)C1COc2ccccc2O1 (centres undefined)	?	-10.7%
O=C(c1cc2c(ccc3ccccc32)oc1=O)N1CCCC1	?	-26.8%
COc1ccc(CCNC(=O)CN(c2cc(C(F)(F)F)ccc2Cl)S(C)(=O)=O)cc1	-5.5%	-4.0%
CC(C)CCC(C)N=Cc1c(O)n(Cc2ccccc2)c(=O)c2ccccc12 (centres undefined)	?	0.5%
CC1=NN(c2ccccc2)C(=O)/C1=C\c1cc(C)n(-c2ccccc2)c1C	?	-8.8%
CCCCn1c(SCC(=O)NCc2ccco2)nc2c(sc3ccccc32)c1=O	10µM*	-1.8%
CC1=C(C(=O)OCC2CCCCC2)C(c2ccc(Cl)cc2Cl)CC(=O)N1 (centres undefined)	-6.0%	-1.2%
Cc1ccc2c(c1)c(=O)c(S(=O)(=O)c1ccc(C)c(C)c1)cn2CC(=O)Nc1ccccc1	?	-2.9%
O=C(CN1C(=O)c2ccccc2S1(=O)=O)c1ccccc1	-15.8%	-3.9%
N#C/C(=C/c1ccc(O)cc1)c1nc(-c2ccc(-c3ccccc3)cc2)cs1	10.2%	0.3%
CCCCCNC(=O)C(C#N)c1nc2ccccc2nc1N1CCCC1 (centres undefined)	12.6µM*	-2.4%
